High-throughput results as filed in PubChem.
Most compounds without a hit are left out; they make up all but 2.3% or so of the library.
Tau fluor cs – counter-screen for tau fibril formation inhibitors; 0.93% of 280,000 active; Potency, µM (top dose mostly 57.7 µM), without a hit: top-dose activity change, negative = decrease; tau K18 P301L Alexa594 fluorescence, heparin fibrillization; note: potency is the fitted concentration of half-maximal effect; nearly all actives have a fitted effect of over 55% in size
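Human tau K18 P301L (15 uM unlabeled, 0.24 uM Alexa 594-labeled) in 100 mM sodium acetate pH 7 with 20 uM heparin, 6 hr at 37 C. ThT 30 uM added, 1 hr ambient; Alexa 594 FP and total fluorescence read at 555/632 nm.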
USP1 inh – USP1/UAF1 (human) deubiquitinase inhibition; AID 743255; recombinant USP1/UAF1, Ub-Rhodamine cleavage fluorescence; 0.23% of 390,000 active; Potency, µM (doses to about 57.1 µM), inactives show top-dose activity change, negative = inhibition, actives largely listed as inhibitors; note: potency is the fitted concentration of half-maximal effect; nearly all actives have a fitted effect of over 60% in size
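USP1/UAF1 complex at 1 nM was preincubated with compound for 15 min at room temperature, then Ub-Rho substrate (150nM final) was added. Fluorescence (480/540 nm) was read kinetically, 6 reads every 60 seconds.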
Coupling enz – counter-screen for Giardia aldolase inhibitors: coupling enzyme system; coupling enzyme system counterscreen, AmpLite Red fluorescence; activity change, negative = inhibition, % at 58.2 µM, hits read low; 0.67% of 290,000 active; AID 2472; in the data active = activity change below about -30%
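Counterscreen of the coupled detection system alone, without aldolase: glyceraldehyde-3-phosphate coupling enzymes plus AmpLite Red readout. Compounds at 57.5 uM final, 10 min RT preincubation, 20 min RT reaction, fluorescence 525/598 nm.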
Tau fibril ThT – tau fibrillization inhibition (ThT binding); recombinant tau K18 P301L, heparin-induced fibrillization, ThT fluorescence; Potency, µM (doses to about 57.4 µM), inactives show at the top dose activity, negative = inhibition, most hits filed as inhibitors; 2.1% of 270,000 active; note: potency is the fitted concentration of half-maximal effect; nearly all actives have a fitted effect of over 55% in size
Target sequence (P10636 561-689 P618L limits assumed): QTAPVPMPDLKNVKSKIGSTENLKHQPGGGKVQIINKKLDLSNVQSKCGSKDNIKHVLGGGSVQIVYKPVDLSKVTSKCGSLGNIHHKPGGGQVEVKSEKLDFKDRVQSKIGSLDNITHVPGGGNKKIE
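Using a mix of unlabeled (15 uM) and Alexa 594-labeled (0.24 uM) tau K18 P301L, heparin-triggered fibrillization over 6 hr at 37 C was scored by ThT fluorescence.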
Tau FP inhib – blocks human tau fibril formation measured by polarization; P10636; K18 P301L tau heparin fibrillization, Alexa594 FP, 6 h; Potency, µM (highest dose often 57.7 µM), for the others: at the highest dose activity, negative = inhibition, hits mostly inhibitors; 0.39% of 280,000 active; note: potency is the fitted concentration of half-maximal effect; nearly all actives have a fitted effect of over 55% in size
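Steps: dispense K18 P301L tau (15 uM plus 0.24 uM Alexa 594 tracer, final) in pH 7 sodium acetate; add compound; add heparin (20 uM final); incubate 6 hr, 37 C; add ThT (30 uM final); after 1 hr ambient, read FP.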
Active calls of the source: *; ? = inconclusive; . = not tested or not shown; [ ] = remark or other dose. Unless noted, calls come from the whole dose curve; as a rule, active = well fitted curve in the direction sought with a large enough effect; inconclusive = small, poorly fitted or top-dose-only effect, or another doubt; inactive = no such curve, though single readings can be large; an effect the other way counts as inactive or inconclusive. % is set by controls: 0 for no effect and ±100 for the full control effect.

SMILES	Tau fluor cs	USP1 inh	Coupling enz	Tau fibril ThT	Tau FP inhib
COc1ccc(NC(=O)CSc2oc(-c3cccs3)nc2S(=O)(=O)c2ccccc2)c(OC)c1	?	?	.	2%	-6%
COCCN(C(=O)CCl)c1c(C)cccc1C	.	.	0	.	.
Oc1ccc(Cl)cc1Cc1cc(Cl)ccc1O	11µM*[quencher]	-19%	0	?	?
CC(=O)NC1N=C(C)N(c2ccccc2)C1=O (centres undefined)	?	-8%	-78*	?	?
Brc1ccc2[nH]cc(/C=N/N3CCCCC3)c2c1	11µM*[quencher]	-12%	2	?	16%
C[n+]1c(-c2ccccc2)sc2ccccc21	.	-22%	2	.	.
Cc1ccc(N2C(=O)NC(=O)/C(=C\c3cc(C)n(-c4sc5c(c4C#N)CCCC5)c3C)C2=O)cc1	-11%	28µM*	1	?	-11%
Nc1c(C(=O)NCc2ccco2)c2nc3ccccc3nc2n1Cc1ccc(F)cc1	?	-7%	-40*	?	?
CCOC(=O)C1CCN(/C=C2/C(=O)NC(=O)N(c3ccc(OCC)cc3)C2=O)CC1	-19%	-16%	0	14µM*	?
C/C=C(/C)C(=O)O[C@H]1C(C)=C2C([C@@H]1OC(=O)CCCCCCC)[C@@](C)(OC(C)=O)C[C@@H](OC(=O)CCC)[C@@]1(O)[C@H]2OC(=O)[C@@]1(C)O (some centres undefined)	-29%	.	.	?	?
O=C1C=Cc2ccccc2C1=O	?	.	-82*	2.5µM*	4.5µM*
CCOc1cc2[nH]c(=O)n(CCCC(=O)N3CCN(c4cccc(Cl)c4)CC3)c(=O)c2cc1OCC	-29%	-1%	.	?	11%
CC(C)[C@@]1(NC(=O)[C@@H]2C[C@@H]3c4cccc5[nH]cc(c45)C[C@H]3N(C)C2)O[C@@]2(O)C3CCCN3C(=O)[C@H](Cc3ccccc3)N2C1=O (some centres undefined)	7.1µM*[quencher]	.	.	?	?
CCOC(=O)Cn1cc([N+](=O)[O-])nc1[N+](=O)[O-]	12%	-23%	-39*	10%	1%
COc1ccc(CCNCC2CCCO2)cc1 (centres undefined)	.	-12%	-1	.	.
O=C1/C(=C\c2ccccc2)C[C@@]2(O)[C@H]3Cc4ccc(O)c5c4[C@@]2(CCN3CC2CC2)[C@@H]1O5	7%	.	0	-11%	?
CCOc1ccc2nc(NC(=O)c3cccn(Cc4ccccc4C)c3=O)sc2c1	-17%	-24%	.	-1%	-8%
CCOc1ccc(-c2nc(CSCC(=O)NCCc3ccc(OCC)c(OCC)c3)c(C)o2)cc1	-10%	-12%	.	?	-15%
CCOc1ccc2nc(N=Nc3c(O)[nH]c(=S)[nH]c3=O)sc2c1	?	?	0	2.2µM*	-1%
COc1cccc(CN2C(=O)C3(SCC(=O)N3c3ccc(C)c(Cl)c3)c3ccccc32)c1 (centres undefined)	-15%	-17%	.	?	-11%
CCn1c(P(C)(=O)O)nc2ccccc21	-7%	-8%	-1	-9%	-3%
CN1C(=O)C(=Cc2ccc(N3CCOCC3)c([N+](=O)[O-])c2)C(=O)N(C)C1=O	-18%	.	3	?	-6%
O=C1CC(N2CC=C(c3ccc(F)cc3)CC2)C(=O)N1c1ccc(F)cc1 (centres undefined)	?	-15%	.	32µM*	?
CCN(CC)C(=O)N[C@@H]1C[C@H]2c3cccc4[nH]cc(c34)C[C@@H]2N(C)C1	.	.	-2	.	.
O=C(O)c1cccc2c1NC(c1cccc([N+](=O)[O-])c1)C1CC(Sc3ccccc3[N+](=O)[O-])C(Cl)C21 (centres undefined)	?	?	12	32µM*	?
SMILES	Tau fluor cs	USP1 inh	Coupling enz	Tau fibril ThT	Tau FP inhib
C[C@@H]1CO1	.	.	-1	.	.
Cc1cc(C)cc(N2C(=O)NC(=O)/C(=C\c3cccn3-c3ccccc3)C2=O)c1	0%	-4%	2	-18%	4%
CC(C)C[C@H]1C(=O)N2CCCC2[C@]2(O)O[C@](NC(=O)[C@@H]3C=C4c5cccc6[nH]cc(c56)CC4N(C)C3)(C(C)C)C(=O)N12 (some centres undefined)	?	13µM*	-38*	13µM*	?
O=C(c1ccc2nc(-c3ccco3)c(-c3ccco3)nc2c1)N1CCC2(CC1)OCCO2	?	-25%	-45*	8.9µM*	20µM*
CC(=O)C(Sc1ncnc2c1nnn2-c1ccc(F)cc1)C(=O)N(C)C (centres undefined)	-15%	-23%	-5	14µM*	?
CC1=C2C(=O)C3C(CC=C4C[C@@H](O)CC[C@@]43C)[C@@H]2CC[C@]12O[C@@H]1C[C@H](C)CN[C@H]1C2C (some centres undefined)	.	.	0	.	.
C[C@H](CCC(=O)O)[C@H]1CC[C@@H]2[C@H]3CC[C@H]4C[C@H](O)CC[C@]4(C)[C@@H]3CC[C@@]21C	-1%	.	15	-5%	9%
